Results as given in PubChem BioAssay (NCATS).
Records with an inconclusive call do not appear. The source made the active and inactive calls. Calls come from the whole dose curve; as a rule, active = well fitted curve in the direction sought with a large enough effect; inconclusive = small, poorly fitted or top-dose-only effect, or another doubt; inactive = no such curve, though single readings can be large; an effect the other way counts as inactive or inconclusive.

Assays:
[1] = qHTS of pediatric cancer cell lines to identify multiple opportunities for drug repurposing: Primary screen for control Hh wild type fibroblast cells (AID 1347106);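 note: series mostly up to about 46 µM; a drop in luminescence marks cytotoxicity and a rise apparent proliferation; nearly all actives have a fitted effect of over 55% in size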
In short: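 Viability after 48 h compound treatment at 37C, 500-1,000 cells/well, read as ATP luminescence with CellTiter-Glo. Primary screens used 11-point (MIPE, 0.78 nM-46 µM) or 8-point (NPC, 0.59 nM-46 µM) final concentrations; follow-up screens used 11-point dilutions.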

[2] = qHTS of pediatric cancer cell lines to identify multiple opportunities for drug repurposing: Primary screen for Rh30 cells (AID 1347107); note: series mostly up to about 46 µM; nearly all actives have a fitted effect of over 75% in size
In short: (§1)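 Cells (500-1,000/well) in growth media were settled 5 h at 37 degrees C, then given compounds for 48 h. Viability was read as CellTiter-Glo luminescence. Primary runs used MIPE at 11 points (0.78 nM-46 µM) and NPC at 8 points (0.59 nM-46 µM); follow-ups used 11 points.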

[3] = qHTS of pediatric cancer cell lines to identify multiple opportunities for drug repurposing: Primary screen for Rh41 cells (AID 1347108); note: nearly all actives have a fitted effect of over 70% in size; note: potency is the fitted concentration of half-maximal effect
In short: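 Readout: CellTiter-Glo luminescence, 48 h treatment. Controls DMSO (neutral) and bortezomib 2.3 µM final (positive). Potency and efficacy taken from primary-screen concentration-response curves.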

[4] = qHTS of pediatric cancer cell lines to identify multiple opportunities for drug repurposing: Confirmatory screen for NB1643 cells (AID 1347109); note: nearly all actives have a fitted effect of over 45% in size; note: potency is the fitted concentration of half-maximal effect
In short: as §1

[5] = qHTS of pediatric cancer cell lines to identify multiple opportunities for drug repurposing: Confirmatory screen for A673 cells (AID 1347110);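 note: cells exposed to compound for 48 h before the viability read; nearly all actives have a fitted effect of over 65% in size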; note: potency is the fitted concentration of half-maximal effect
In short: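 qHTS titration format: primary MIPE 0.78 nM-46 µM (11 pts), NPC 0.59 nM-46 µM; confirmation 11 pts. 48 h, CTG luminescence.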

[6] = qHTS of pediatric cancer cell lines to identify multiple opportunities for drug repurposing: Confirmatory screen for BT-12 cells (AID 1347112); note: nearly all actives have a fitted effect of over 55% in size
In short: as §1

[7] = qHTS of pediatric cancer cell lines to identify multiple opportunities for drug repurposing: Confirmatory screen for SJ-GBM2 cells (AID 1347116); note: nearly all actives have a fitted effect of over 60% in size; note: potency is the fitted concentration of half-maximal effect
In short: (§2)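 Viability measured as metabolically active cells via CellTiter-Glo luminescence following 48 hours of compound exposure, 11-point dilutions in confirmatory testing. 500-1,000 cells/well plated 5 hours before dosing; controls were DMSO and 2.3 µM bortezomib.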

[8] = qHTS of pediatric cancer cell lines to identify multiple opportunities for drug repurposing: Confirmatory screen for LAN-5 cells (AID 1347113); note: nearly all actives have a fitted effect of over 65% in size
In short: as §1

[9] = qHTS of pediatric cancer cell lines to identify multiple opportunities for drug repurposing: Confirmatory screen for DAOY cells (AID 1347114); note: nearly all actives have a fitted effect of over 65% in size
In short: as §2

[10] = qHTS of pediatric cancer cell lines to identify multiple opportunities for drug repurposing: Confirmatory screen for NB-EBc1 cells (AID 1347115);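 note: cells exposed to compound for 48 h before the viability read; nearly all actives have a fitted effect of over 45% in size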; note: potency is the fitted concentration of half-maximal effect
In short: as §1

Measured: Potency

CCCC(CCC)C(=O)O
inactive: [1] | [2] | [3]

Nc1ccc(S(=O)(=O)Nc2ccnn2-c2ccccc2)cc1
inactive: [1] | [2] | [3]

CC1(C)SCCN(S(=O)(=O)c2ccc(OCC#CCO)cc2)[C@@H]1C(=O)NO
inactive: [1] | [2] | [3]

O=C(C=Cc1ccc(/C=C/C(=O)Nc2ccc(C3=NCCN3)cc2)cc1)Nc1ccc(C2=NCCN2)cc1
inactive: [1] | [2] | [3]

COc1ccc(CCN2CCN(CCCc3ccccc3)CC2)cc1OC
inactive: [1] | [2] | [3]

Cc1cnc(NC(=O)C2=C(O)c3ccccc3S(=O)(=O)N2C)s1
inactive: [1] | [2] | [3]

CC[C@H](Nc1ncnc2nc[nH]c12)c1nc2cccc(F)c2c(=O)n1-c1ccccc1
active: [3] 14.8 µM
inactive: [1]

OC[C@H](Cc1ccccc1)Nc1nc(Oc2ccc3c(c2)CCC3)nc2c1ncn2Cc1ccc(-c2ccccc2)cc1
inactive: [1] | [2] | [3] | [4] | [6] | [7]
active: [5] 4.65 µM

COc1ccc(C2=N[C@H](c3ccc(Cl)cc3)[C@H](c3ccc(Cl)cc3)N2C(=O)N2CCNC(=O)C2)c(OC(C)C)c1
inactive: [1]
active: [3] 18.7 µM

Cc1cn[nH]c1
inactive: [1] | [2] | [4] | [5] | [6] | [8] | [9] | [10] | [7]

O=c1n(CCCN2CCN(c3cccc(Cl)c3)CC2)nc2ccccn12
inactive: [1] | [2] | [3]

NC[C@H](O)c1ccc(O)c(O)c1
inactive: [1] | [2] | [3]

OC(CCN1CCCCC1)(c1ccccc1)C1CC2C=CC1C2 (stereo not given)
inactive: [1] | [2] | [3]

Oc1ccc(C2CNCCc3c2cc(O)c(O)c3Cl)cc1 (stereo not given)
inactive: [1] | [2] | [3]

CC(C)NCC(O)COc1ccc(COCCOC(C)C)cc1 (stereo not given)
inactive: [1] | [2] | [3]

Cc1ccc(N(CC2=NCCN2)c2cccc(O)c2)cc1
inactive: [1] | [2] | [3]

CCN(CC)CCCC(C)Nc1ccnc2cc(Cl)ccc12 (stereo not given)
inactive: [1] | [2] | [3] | [4] | [5] | [6] | [8] | [9] | [10]

COCCNCCCn1c(C(=O)CF)c(-c2ccc(C)cc2)c2c(N)ncnc21
inactive: [1] | [3]

CC(c1cc2ccccc2s1)N(O)C(N)=O (stereo not given)
inactive: [1] | [2] | [3]

N=c1nc(N2CCCCC2)cc(N)n1O
inactive: [1] | [2] | [3]

Nc1nc2ccc(OC(F)(F)F)cc2s1
active: [5] 18.5 µM
inactive: [1] | [2] | [3] | [6] | [10] | [7]

Cc1[nH]c(=O)c(C#N)cc1-c1ccc2nccn2c1
inactive: [1] | [2] | [3]

O=C(O)COCCN1CCN(C(c2ccccc2)c2ccc(Cl)cc2)CC1 (stereo not given)
inactive: [1] | [2] | [3]

CCc1ccc(CCOc2ccc(CC3SC(=O)NC3=O)cc2)nc1 (stereo not given)
inactive: [1] | [2] | [3]

NCCc1ccc(O)c(O)c1
inactive: [1] | [2] | [3]

O=NN(CCCl)C(=O)NCCCl
active: [5] 16.5 µM
inactive: [1] | [2] | [3] | [4] | [6] | [8] | [9] | [7]

O=C(C1CC1)N1CC[C@@H](Cn2c(-c3ccc(-c4ccc5occc5c4)cc3)nc3cnccc32)C1
inactive: [1] | [2] | [3]

CC(C)OC(=O)C1=CN(C(=O)c2ccc(F)c(F)c2)CC(C)(C)c2c1[nH]c1ccccc21
inactive: [1] | [2] | [3]

OC(CN1CCC(Cc2ccc(F)cc2)CC1)c1ccc(Cl)cc1 (stereo not given)
active: [5] 3.69 µM
inactive: [1] | [2] | [3] | [6] | [8] | [9] | [10] | [7]

O=C(O)CCc1ccc(NCc2cccc(Oc3ccccc3)c2)cc1
inactive: [1] | [2] | [3]

COc1ccc2nc(S(=O)Cc3ncc(C)c(OC)c3C)[nH]c2c1 (stereo not given)
inactive: [1] | [2] | [3]

CN(C)c1ccc(C2Nc3ccc4ccccc4c3C3=C2C(=O)CC(C)(C)C3)cc1Br (stereo not given)
inactive: [1] | [2] | [6] | [8] | [9]
active: [10] 42.7 µM | [7] 8.27 µM

Cc1oncc1C(=O)Nc1ccc(C(F)(F)F)cc1
inactive: [1] | [2] | [3] | [4] | [6] | [8] | [9] | [10]

Nc1nc2[nH]cc(CCc3ccc(C(=O)N[C@@H](CCC(=O)O)C(=O)O)cc3)c2c(=O)[nH]1
active: [4] 20.8 µM | [5] 2.33 µM
inactive: [1] | [2] | [6] | [8] | [9] | [10]
